Where “and” joins values, the source holds several entries; their conditions need not be identical. Equal values may be shown once. The panel holds about 83,000 compounds, 20% with a hit somewhere; the sample as a whole holds those more often.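 How to read the values: 0–100, growth inhibition (40 = 60% inhibited); 0, no net growth; -100 to 0, cell death (-40 = 40% of starting cells died; -100 = all dead).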 Calls of active or inactive are those of the source.
Test system: PC-3 prostate
Assay: NCI-60 one-dose screen, 48 h (100 = growth as untreated, 0 = no growth, -100 = all killed)
Settings: 0.25 µM
Protocol: Growth inhibition of the PC-3 human tumor cell line is measured as a screen for anti-cancer activity. Cells are grown in 96 well plates and exposed to the test compound for 48 hours. Compounds are tested at a single concentration, which is 10^-5 M for most compounds. The reported endpoint is percent growth (GI% or GIPRCNT), where numbers from 0 - 100% represent growth inhibition, and numbers from -100% - 0 represent cell death. For example, a value of 40 represents 60% growth inhibition. A value of 0 means no net growth occurred over the course of the experiment. A value of -40 indicates 40% of cells at the beginning of the experiment died by the end of the experiment. A value of -100 means all cells are dead at the end of the experiment.
NCI-60 Human Tumor Cell Lines Screen was performed using the standard one-dose NCI protocol, which is described in more detail at https://dtp.cancer.gov/discovery_development/nci-60/default.htm.
Compounds with GIPRCNT values below 10 were considered active. Activity score was based on GIPRCNT using the following formula: […]
Score is 0 for GIPRCNT values of 100 or above, 50 for GIPRCNT values of 0, and 100 for GIPRCNT values of -100.

Compound | growth
CCCCCCCCCCCCCCCc1ccc(Cl)c(O)c1Cl (tested in a mixture with another compound) | 59.5% (inactive)

Same assay, conditions: 10 µM

Compound | growth
CCCCCCCCCCCCCCCc1ccc(Cl)c(O)c1Cl (tested in a mixture with another compound) | 90.4% (inactive)
O=C(O)c1sccc1O | 49.3% (inactive)

Same assay, conditions: 10 µM unless noted

Compound | growth
Cn1c(=O)n(-c2ccc(C(C)(C)C#N)cc2)c2c3cc(-c4cnc5ccccc5c4)ccc3ncc21 | 13.2% (inactive) and -18% (active)
O=C(CN1CCOCC1)N1CCOCC1 | 90.8% (inactive)
O=C(/C=C/c1ccccn1)c1ccccc1O | 82.8% (inactive)
CCC(O)c1ccccc1 (stereo not given) | 116% (inactive) and 102% (inactive)
Clc1ccc(NC(Nc2ccc(Cl)cc2)C(Cl)(Cl)Cl)cc1 | 91.9% (inactive)
CC1CCCc2sc3nc(NNC(=O)c4cnccn4)n(-c4ccccc4)c(=O)c3c21 (stereo not given) | 30% (inactive) and 27.4% (inactive)
COc1ccc(Cn2c(NCCN=C(N)N)nc(=O)n(Cc3ccc(F)cc3)c2=O)cc1 | 83% (inactive) and 87.1% (inactive)
CC1(c2ccc3ccccc3c2)CCC(=O)O1 (stereo not given) | 97.9% (inactive)
O=C(Nc1ccc(Cl)cc1)c1cc2ccccc2cc1O | 11.5% (inactive) and -13.1% (active)
Cc1c(Cl)cccc1NCN1C(=O)c2ccccc2C1=O | 101% (inactive)
Cc1ccc(S(=O)(=O)NCN2C(=O)c3ccccc3C2=O)cc1 | 102% (inactive)
COc1ccc(S(=O)(=O)N2CCOCC2)cc1NC(=O)c1[nH]c(C)c2c1CCCCC2=O | 46.4% (inactive)
CCN(CC)CCCC(CNc1ccnc2cc(Cl)ccc12)c1ccc(Cl)cc1 (stereo not given) | 34.2% (inactive) and 19.3% (inactive)
Cc1ccc(-c2noc(C)n2)cc1 | 97.9% (inactive)
CCN(CC)CCOc1ccc2c(c1)C(=O)c1cc(OCCN(CC)CC)ccc1-2 | 70.6% (inactive) and 35.9% (inactive)
c1ccc(N(c2ccccc2)c2ccccc2)cc1 | 101% (inactive)
CC1(C)[C@@H](OC(=O)CCC(=O)O)CC[C@]2(C)[C@H]3C(=O)C=C4[C@@H]5C[C@@](C)(C(=O)O)CC[C@]5(C)CC[C@@]4(C)[C@]3(C)CC[C@@H]12 | 103% (inactive) and -28.4% (active)
O=C(Cc1cccc2ccccc12)N/N=C/c1ccc2c(c1)CCC2 | 74.2% (inactive)

Compound | growth
O=C(O)c1cc(C(=O)O)cc([N+](=O)[O-])c1 | 96.4% (inactive)
CCN(CC)CCNc1cc(-c2cccc(OC(F)(F)F)c2)nc2ccc(N3CCCC3)cc12 | -94.4% (active) and 7.18% (active) and 28.2% (inactive)
Nc1cc(-c2cccc(OC(F)(F)F)c2)nc2ccc(N3CCCC3)cc12 | 20.5% (inactive) and 22.2% (inactive) and 18.3% (inactive)
O=C(CCc1ccc(O)cc1)N/N=C/c1cc(Br)ccc1O | 38.8% (inactive)
O=[N+]([O-])c1ccc(N/N=C\c2cc(Br)ccc2O)nc1 | 25.8% (inactive)
O=C(CN1CCN(c2cc3c(cc2F)c(=O)c(C(=O)O)cn3C2CC2)CC1)Nc1ccc(Cl)cc1 | 80.1% (inactive) and 89.1% (inactive)
c1ccc2cc(C[n+]3ccn(Cc4ccc5ccccc5n4)c3)ccc2c1 | 4.09% (active) and 14.7% (inactive)
N#C/C(=C1C=C/C(=N/O)C(Br)=C/1)c1ccccc1 | 4.02% (active)
CC1=CCC2CC1C2(C)C (stereo not given) | 101% (inactive) and 89.5% (inactive)
NC(=S)N/N=C(\c1ccc(Br)cc1)C1CC1 | 84.1% (inactive) and 61.5% (inactive)
O=C(O)C1(C(=O)O)CCC1.[NH2-].[NH2-].[Pt+2] | 93.6% (inactive) and 78.5% (inactive)
CNc1cc(-c2cccc(OC(F)(F)F)c2)nc2ccc(N3CCCC3)cc12 | -72% (active) and 8.8% (active) and 13.1% (inactive)
CCOc1ccc2cc(-c3nn(CC4CCN(C)CC4)c4ncnc(N)c34)ccc2c1 | 85.8% (inactive) and 51.5% (inactive)
O=C(Nc1cccc(Cl)c1)c1cc2ccccc2cc1O | 1.88% (active) and -4.44% (active)
Cc1cc(=O)[nH]c(O)c1C#N | 114% (inactive) and 102% (inactive)
Cc1cc(N=Nc2ccc(C)c(N=Nc3cc(C)c(N)cc3N)c2)c(N)cc1N | 64.6% (inactive)
CCOC(=O)Nc1ccc2c(c1)/C(=N\NC(N)=S)c1ccccc1-2 | 42.5% (inactive) and 90.9% (inactive)
Nc1n[nH]c(=S)n1-c1ccc(Cl)cc1 | 97.1% (inactive)

Same assay, conditions: 100 µM

Compound | growth
O=C(O)c1sccc1O | 23% (inactive)
